Experimental data from PubChem BioAssay.
The source made the active and inactive calls.

Experiments:
[1] = optical density shifts of acrAB sulA E. coli – strain DRC41, OD650, 48 h, E. coli filamentation inducer project, primary screen (AID 1152); conditions: higher = more signal, called active from +8 up or from −8 down;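 further: E. coli MC1000 strain DRC41 lacking acrAB efflux pump and sulA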
[2] = probe aLefty1 binding on compound microarray – biochemical, small-molecule microarray, 635/667 nm fluorescence, primary screen (AID 1153); conditions: higher = more signal;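 further: score merges spot fluorescence with signal-to-noise ratio from the scanned slide images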
[3] = plasmodial surface anion channel blockers, osmotic lysis – cell-based, P. falciparum Indochina, OD700, 1 h, primary screen (AID 1154); conditions: P. falciparum Indochina infected RBC osmotic lysis, higher = more signal, called active from +8 up or from −8 down
[4] = plasmodial surface anion channel blockers, osmotic lysis – cell-based, P. falciparum Indochina, OD700, 2 h, primary screen (AID 1155);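 further: lysis reports solute entry through the parasite surface anion channel PSAC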; conditions: P. falciparum Indochina infected erythrocytes, higher = more signal, called active from +8 up or from −8 down
[5] = changes in parasitized red cell lysis, either direction – P. falciparum Indochina, OD700, 3 h, PSAC antagonist project, primary screen (AID 1156); conditions: P. falciparum-infected erythrocytes, osmotic lysis, higher = more signal, called active from +8 up or from −8 down
[6] = plasmodial surface anion channel blockers, osmotic lysis – cell-based, P. falciparum Indochina, OD700, 18 h, primary screen (AID 1157); conditions: P. falciparum Indochina infected erythrocytes, osmotic lysis OD700, 18 h; higher = more signal, called active from +8 up or from −8 down
[7] = S6 kinase pathway phospho-S6 level changes – cell-based, A549, cytoblot, luminescence, serum-stimulated, primary screen (AID 1158); conditions: 5 h, higher = more signal;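 further: serum-stimulated A549 lung adenocarcinoma cells; signal is phosphorylated S6 detected by cytoblot immunostaining with HRP secondary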
[8] = molecular target: NADPH oxidase 2 (Homo sapiens) (UniProt P04839); assay: compounds shifting NOX2 Amplex Red fluorescence – cell-based, HEK293-NOX2, PMA-stimulated, NOX inhibitor project, primary screen (AID 1159); conditions: 45 min, higher = more signal, called active from +8 up or from −8 down; further: test concentration not given here
Sequence of NADPH oxidase 2 (Homo sapiens) (P04839 whole entry, looked up): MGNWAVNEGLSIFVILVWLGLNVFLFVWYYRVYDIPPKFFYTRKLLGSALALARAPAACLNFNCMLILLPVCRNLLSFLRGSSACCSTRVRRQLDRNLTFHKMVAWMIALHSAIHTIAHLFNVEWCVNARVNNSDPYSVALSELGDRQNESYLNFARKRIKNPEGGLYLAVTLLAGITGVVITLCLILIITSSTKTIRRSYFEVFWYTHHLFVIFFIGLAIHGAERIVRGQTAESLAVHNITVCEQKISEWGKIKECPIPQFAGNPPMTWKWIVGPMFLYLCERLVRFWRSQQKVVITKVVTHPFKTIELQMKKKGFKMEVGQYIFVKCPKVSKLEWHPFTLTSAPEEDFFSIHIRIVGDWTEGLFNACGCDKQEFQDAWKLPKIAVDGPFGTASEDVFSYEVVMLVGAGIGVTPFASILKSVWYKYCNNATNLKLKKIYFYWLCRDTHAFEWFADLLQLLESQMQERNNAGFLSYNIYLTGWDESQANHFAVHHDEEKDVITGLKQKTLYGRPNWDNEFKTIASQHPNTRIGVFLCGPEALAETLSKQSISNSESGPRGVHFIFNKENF

[9] = molecular target: NADPH oxidase 4 (Homo sapiens) (UniProt Q9NPH5); assay: compounds shifting NOX4 Amplex Red fluorescence – cell-based, HEK293-NOX4, tetracycline-induced, NOX inhibitor project, primary screen (AID 1160); conditions: HEK293-NOX4, Amplex Red H2O2 fluorescence, 45 min; higher = more signal, called active from +8 up or from −8 down
Sequence of NADPH oxidase 4 (Homo sapiens) (Q9NPH5 whole entry, looked up): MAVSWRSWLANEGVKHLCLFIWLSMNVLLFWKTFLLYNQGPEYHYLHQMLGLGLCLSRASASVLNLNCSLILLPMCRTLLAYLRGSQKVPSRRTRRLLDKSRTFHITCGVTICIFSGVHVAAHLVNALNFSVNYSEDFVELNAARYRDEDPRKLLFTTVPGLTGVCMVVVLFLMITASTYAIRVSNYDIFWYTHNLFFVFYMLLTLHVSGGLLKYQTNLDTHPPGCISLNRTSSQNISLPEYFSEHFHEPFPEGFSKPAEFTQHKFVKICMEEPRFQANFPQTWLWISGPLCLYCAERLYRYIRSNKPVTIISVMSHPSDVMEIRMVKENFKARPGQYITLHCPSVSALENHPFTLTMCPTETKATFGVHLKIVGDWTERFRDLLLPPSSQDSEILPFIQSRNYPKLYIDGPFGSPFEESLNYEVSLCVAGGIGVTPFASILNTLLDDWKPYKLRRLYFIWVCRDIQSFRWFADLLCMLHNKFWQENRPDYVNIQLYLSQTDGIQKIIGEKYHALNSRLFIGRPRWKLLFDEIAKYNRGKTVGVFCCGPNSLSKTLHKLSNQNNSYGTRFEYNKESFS

[10] = molecular target: NADPH oxidase 5 (Homo sapiens) (UniProt Q96PH1); assay: compounds shifting NOX5 Amplex Red fluorescence – cell-based, HEK293-NOX5, NOX inhibitor project, primary screen (AID 1161); conditions: HEK293-NOX5, ionomycin, 45 min, higher = more signal
Sequence of NADPH oxidase 5 (Homo sapiens) (Q96PH1 whole entry, looked up): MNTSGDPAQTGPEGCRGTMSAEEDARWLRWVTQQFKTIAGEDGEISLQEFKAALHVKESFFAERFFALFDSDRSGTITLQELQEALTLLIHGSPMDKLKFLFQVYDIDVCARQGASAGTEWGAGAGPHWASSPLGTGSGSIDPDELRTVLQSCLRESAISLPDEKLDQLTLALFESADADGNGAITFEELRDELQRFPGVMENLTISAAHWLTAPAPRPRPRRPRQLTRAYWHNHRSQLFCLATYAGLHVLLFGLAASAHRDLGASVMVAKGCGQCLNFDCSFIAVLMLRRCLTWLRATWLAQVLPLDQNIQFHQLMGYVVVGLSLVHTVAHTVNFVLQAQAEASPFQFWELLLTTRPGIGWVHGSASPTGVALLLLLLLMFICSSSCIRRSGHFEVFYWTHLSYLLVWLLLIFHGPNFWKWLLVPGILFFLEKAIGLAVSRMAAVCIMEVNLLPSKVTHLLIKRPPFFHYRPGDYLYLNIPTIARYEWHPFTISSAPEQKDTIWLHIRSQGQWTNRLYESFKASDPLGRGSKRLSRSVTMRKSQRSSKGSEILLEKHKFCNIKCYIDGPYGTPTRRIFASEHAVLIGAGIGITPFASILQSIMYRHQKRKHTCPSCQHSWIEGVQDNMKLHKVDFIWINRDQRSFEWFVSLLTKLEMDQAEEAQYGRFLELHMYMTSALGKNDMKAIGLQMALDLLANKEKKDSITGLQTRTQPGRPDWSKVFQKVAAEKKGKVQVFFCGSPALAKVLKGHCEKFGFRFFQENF

[11] = compound effects on lung adenocarcinoma cell viability – A549, calcein-AM fluorescence, 48 h, basal, profiling panel (AID 1162); conditions: higher = more signal; further: test concentration not given here
[12] = compound effects on differentiated 3T3-L1 adipocyte viability – cell-based, 3T3-L1 adipocytes, calcein-AM fluorescence, 48 h, basal, profiling panel (AID 1163); conditions: 3T3-L1 adipocytes viability, higher = more signal; further: test concentration not given here
[13] = compound effects on hepatocellular carcinoma cell viability – HepG2, calcein-AM fluorescence, 48 h, basal, profiling panel (AID 1164); conditions: higher = more signal; further: test concentration not given here
[14] = compound effects on multiple myeloma cell viability – MM1S, calcein-AM fluorescence, 48 h, basal, profiling panel (AID 1165); conditions: higher = more signal; further: test concentration not given here
[15] = calcein-AM signal in unstimulated myeloma cells – cell-based, calcein-AM fluorescence, 48 h, PK04 Diversity Set, profiling panel (AID 1166); conditions: RPMI8226 myeloma viability, higher = more signal;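 further: cells grown under basal conditions without added stimulus; test concentration not given here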
[16] = JC-1 mitochondrial signal, unstimulated HepG2 cells – cell-based, JC-1 fluorescence, 24 h, 100 nL compound, profiling panel (AID 1167); conditions: HepG2 mitochondrial potential, higher = more signal; further: test concentration not given here
[17] = JC-1 mitochondrial signal, unstimulated adipocytes – cell-based, JC-1 fluorescence, 3T3-L1 adipocytes, 24 h, 100 nL compound, profiling panel (AID 1168); conditions: JC-1 mitochondrial fluorescence, higher = more signal, called active from +8 up or from −8 down; further: test concentration not given here
[18] = JC-1 mitochondrial signal, unstimulated myeloma cells – cell-based, JC-1 fluorescence, RPMI8226, 24 h, 100 nL compound, profiling panel (AID 1169); conditions: JC-1 mitochondrial potential fluorescence, higher = more signal; further: test concentration not given here
[19] = JC-1 mitochondrial signal, unstimulated MM1S myeloma – cell-based, JC-1 fluorescence, 24 h, 100 nL compound, profiling panel (AID 1170); conditions: MM1S mitochondrial potential, higher = more signal; further: test concentration not given here
[20] = resazurin metabolic signal in A549 cells – cell-based, resazurin fluorescence, 24 h, PK04 Diversity Set, profiling panel (AID 1171); conditions: A549 viability, higher = more signal, called active from +8 up or from −8 down; further: test concentration not given here

## CCCC[C@H]1CN2[C@@H](CC[C@@H](C)[C@@H]2c2ccc(Br)cc2)C(=O)O1
[1]
  z-score: -0.461 (inactive)
[2]
  composite z-score: -0.0275
[3]
  z-score: 2.91 (inactive)
[4]
  z-score: 0.809 (inactive)
[5]
  z-score: -0.192 (inactive)
[6]
  z-score: 0.711 (inactive)
[7]
  z-score: -0.46
[8]
  z-score: 1.43 (inactive)
[9]
  z-score: 0.516 (inactive)
[10]
  z-score: 1.47
[11]
  z-score: 0.214
[12]
  z-score: 0.544
[13]
  z-score: -0.189
[14]
  z-score: -0.256
[15]
  z-score: -0.238
[16]
  z-score: 0.13
[17]
  z-score: -0.206 (inactive)
[18]
  z-score: -0.221
[19]
  z-score: 0.94
[20]
  z-score: 0.8 (inactive)

## Cc1ccc(C(C)C)n1C(=O)OC(C)(C)C
[1]
  z-score: -0.241 (inactive)
[2]
  composite z-score: -0.0934
[3]
  z-score: -0.446 (inactive)
[4]
  z-score: -1.44 (inactive)
[5]
  z-score: -0.165 (inactive)
[6]
  z-score: -1.53 (inactive)
[7]
  z-score: 1.04
[8]
  z-score: -0.137 (inactive)
[9]
  z-score: 0.209 (inactive)
[10]
  z-score: 0.674
[11]
  z-score: 1.88
[12]
  z-score: 0.0856
[13]
  z-score: 0.577
[14]
  z-score: 0.547
[15]
  z-score: 0.228
[16]
  z-score: -0.503
[17]
  z-score: 0.499 (inactive)
[18]
  z-score: 0.68
[19]
  z-score: 0.196
[20]
  z-score: -1.47 (inactive)

## CC(C)=CCCC(C)=CCON=C1C[C@@H](O)[C@@H](O)[C@@H]2[C@@H]3C(=O)N(C4CCCCC4)C(=O)[C@@H]3CC[C@H]12
[1]
  z-score: 0.693 (inactive)
[2]
  composite z-score: -0.132
[3]
  z-score: 7.24 (inactive)
[4]
  z-score: 0.991 (inactive)
[5]
  z-score: 1.11 (inactive)
[6]
  z-score: 0.645 (inactive)
[7]
  z-score: -0.319
[8]
  z-score: -0.693 (inactive)
[9]
  z-score: -1.02 (inactive)
[10]
  z-score: -4.91
[11]
  z-score: -0.529
[12]
  z-score: -0.735
[13]
  z-score: -0.0977
[14]
  z-score: -2.9
[15]
  z-score: -0.201
[16]
  z-score: -1.47
[17]
  z-score: -0.444 (inactive)
[18]
  z-score: -0.467
[19]
  z-score: -1.4
[20]
  z-score: -0.587 (inactive)

## C=CC[C@@H]1C=C[C@H](ON=C(C)CCN2CCCc3nc(C)c(C)cc32)[C@@H](CO)O1
[1]
  z-score: 0.579 (inactive)
[2]
  composite z-score: 0.97
[3]
  z-score: 3.7 (inactive)
[4]
  z-score: 0.327 (inactive)
[5]
  z-score: 0.206 (inactive)
[6]
  z-score: 0.562 (inactive)
[7]
  z-score: -1.04
[8]
  z-score: -0.297 (inactive)
[9]
  z-score: -0.0344 (inactive)
[10]
  z-score: -0.473
[11]
  z-score: 0.226
[12]
  z-score: -0.0137
[13]
  z-score: 0.0526
[14]
  z-score: -2.03
[15]
  z-score: -1.06
[16]
  z-score: -0.276
[17]
  z-score: 0.0489 (inactive)
[18]
  z-score: -0.989
[19]
  z-score: -0.455
[20]
  z-score: -0.246 (inactive)

## CC(C)=NOC[C@@H](O)[C@H]1O[C@@H]2OC(C)(C)O[C@@H]2[C@H]1O
[1]
  z-score: 0.269 (inactive)
[2]
  composite z-score: -0.0501
[3]
  z-score: 0.0289 (inactive)
[4]
  z-score: 0.0612 (inactive)
[5]
  z-score: -0.0091 (inactive)
[6]
  z-score: 0.269 (inactive)
[7]
  z-score: 0.0226
[8]
  z-score: -0.162 (inactive)
[9]
  z-score: -0.514 (inactive)
[10]
  z-score: 0.0874
[11]
  z-score: 0.112
[12]
  z-score: -1.53
[13]
  z-score: 0.139
[14]
  z-score: -0.112
[15]
  z-score: -0.0588
[16]
  z-score: -0.00334
[17]
  z-score: -1.09 (inactive)
[18]
  z-score: -1.01
[19]
  z-score: 0.661
[20]
  z-score: -0.871 (inactive)

## COC(=O)[C@@H]1CC[C@H](C)[C@@H](c2ccc(C)cc2)N1C(=O)c1ccc(C=NO[C@@H](C)c2cc(-c3c(C)cc(C)cc3C)no2)cc1
[1]
  z-score: 0.934 (inactive)
[2]
  composite z-score: -0.242
[3]
  z-score: 1.12 (inactive)
[4]
  z-score: 0.804 (inactive)
[5]
  z-score: 0.894 (inactive)
[6]
  z-score: 0.662 (inactive)
[7]
  z-score: 0.677
[8]
  z-score: 0.564 (inactive)
[9]
  z-score: 0.945 (inactive)
[10]
  z-score: 0.406
[11]
  z-score: 0.203
[12]
  z-score: -0.576
[13]
  z-score: 1.38
[14]
  z-score: -0.56
[15]
  z-score: 0.148
[16]
  z-score: 3.24
[17]
  z-score: 0.161 (inactive)
[18]
  z-score: 0.239
[19]
  z-score: -0.749
[20]
  z-score: -0.462 (inactive)

## CO[C@H]1COC(=O)[C@H](C)COC(=O)[C@@H](OCc2ccccc2)C=C[C@@H]1C
[1]
  z-score: 0.623 (inactive)
[2]
  composite z-score: -0.193
[3]
  z-score: 0.345 (inactive)
[4]
  z-score: 0.0669 (inactive)
[5]
  z-score: -0.258 (inactive)
[6]
  z-score: 0.0584 (inactive)
[7]
  z-score: 0.893
[8]
  z-score: -0.596 (inactive)
[9]
  z-score: 0.603 (inactive)
[10]
  z-score: 0.214
[11]
  z-score: 0.644
[12]
  z-score: 0.0582
[13]
  z-score: 0.392
[14]
  z-score: 0.493
[15]
  z-score: -0.584
[16]
  z-score: 0.919
[17]
  z-score: 0.308 (inactive)
[18]
  z-score: -0.177
[19]
  z-score: 1.26
[20]
  z-score: -0.0266 (inactive)

## CC(C)[C@@H](OCc1ccccc1)[C@H](C)C=NO[C@@H](C)c1cn([C@H](CO)Cc2ccccc2)nn1
[1]
  z-score: 0.502 (inactive)
[2]
  composite z-score: 0.086
[3]
  z-score: 1.82 (inactive)
[4]
  z-score: -0.246 (inactive)
[5]
  z-score: -0.038 (inactive)
[6]
  z-score: 0.245 (inactive)
[7]
  z-score: -0.78
[8]
  z-score: -1.07 (inactive)
[9]
  z-score: -0.046 (inactive)
[10]
  z-score: -0.543
[11]
  z-score: 0.0751
[12]
  z-score: 0.143
[13]
  z-score: -0.112
[14]
  z-score: -0.265
[15]
  z-score: 0.0853
[16]
  z-score: -0.944
[17]
  z-score: -1.54 (inactive)
[18]
  z-score: 0.362
[19]
  z-score: -0.318
[20]
  z-score: -0.877 (inactive)

## C[C@@H]1CC[C@H]2C(=O)O[C@@H](COc3ccc(C(C)(C)C)cc3)CN2[C@H]1c1ccc(Br)cc1
[1]
  z-score: -0.113 (inactive)
[2]
  composite z-score: -0.103
[3]
  z-score: 1.25 (inactive)
[4]
  z-score: 0.937 (inactive)
[5]
  z-score: -0.897 (inactive)
[6]
  z-score: 0.588 (inactive)
[7]
  z-score: -0.261
[8]
  z-score: -0.271 (inactive)
[9]
  z-score: 0.562 (inactive)
[10]
  z-score: 0.257
[11]
  z-score: 0.255
[12]
  z-score: -0.076
[13]
  z-score: 0.0944
[14]
  z-score: -1.26
[15]
  z-score: -0.794
[16]
  z-score: -1.31
[17]
  z-score: -1.16 (inactive)
[18]
  z-score: -0.16
[19]
  z-score: 0.455
[20]
  z-score: 1.71 (inactive)
